We go through 20 compounds from PubChem BioAssay (Tox21).

Each structure is given as a SMILES string. Records with an inconclusive call do not appear. Activity calls are given as the source filed them. Unless noted, calls come from the whole dose curve.

Test [1] in a line: qHTS assay to identify small molecule agonists of the androgen receptor (AR) signaling pathway in the presence of an antagonist - cell viability counter screen (AID 1259379; active = well fitted curve in the direction sought with a large enough effect in the repeat runs; an effect the other way counts as inactive or inconclusive; note: nearly all actives have a fitted effect of over 25% in size; note: potency is the fitted concentration of half-maximal effect). The method in brief:
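In MDA-kb2 cells (human breast carcinoma, MMTV-luciferase), compounds at 15 concentrations plus 3.0uM nilutamide; 16 hr, 37C, 0% CO2; CellTiter-Fluor fluorescence read for viability.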

A short description of test [2]: qHTS assay to identify small molecule agonists of the estrogen receptor beta (ER-beta) signaling pathway - cell viability counter screen (AID 1259380; active = well fitted curve in the direction sought with a large enough effect in the repeat runs; an effect the other way counts as inactive or inconclusive; note: nearly all actives have a fitted effect of over 30% in size; note: potency is the fitted concentration of half-maximal effect). The method in brief: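 Viability of ER-beta-UAS-bla HEK293T cells was determined by CellTiter-Glo luminescence following 16 hr treatment with test compounds at 37C.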
Test [3] can be described thus: qHTS assay to identify small molecule antagonists of the estrogen receptor beta (ER-beta) signaling pathway - cell viability counter screen (AID 1259382; active = well fitted curve in the direction sought with a large enough effect in the repeat runs; an effect the other way counts as inactive or inconclusive; note: nearly all actives have a fitted effect of over 55% in size; note: potency is the fitted concentration of half-maximal effect). An outline of the steps:
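Tox21 10K library tested in qHTS format on ER-beta-bla HEK293T cells stimulated with 1nM E2; 16 hr treatment at 37C. Same-well CellTiter-Glo luminescence served as the cell viability measure.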

The target in test [4] is Estrogen receptor (Homo sapiens) (UniProt P03372). Briefly: qHTS assay to identify small molecule agonists of the estrogen receptor alpha (ER-alpha) signaling pathway in the presence of an antagonist (AID 1259383). Note: top concentration of the series differs between compounds; nearly all actives have a fitted effect of over 15% in size. The method in brief:
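In VM7Luc4E2 cells, 4,000 per well, compounds at 15 concentrations were co-incubated 22hr at 37C with 10.0nM final ICI-182,780. Luminescence from the stably transfected 4×ERE-luciferase reporter was recorded 30min after ONE-Glo addition.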

Test [5] can be described thus: qHTS assay to identify small molecule agonists of the estrogen receptor alpha (ER-alpha) signaling pathway in the presence of an antagonist - cell viability counter screen (AID 1259386; active = well fitted curve in the direction sought with a large enough effect in the repeat runs; an effect the other way counts as inactive or inconclusive;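 note: cells exposed to compounds for 22 h at 37 °C before the viability read; nearly all actives have a fitted effect of over 30% in size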; note: potency is the fitted concentration of half-maximal effect). The method in brief: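 Fluorescent CellTiter-Fluor viability signal from VM7Luc4E2 cells, with the reagent added during the final hour of a 22hr compound exposure at 37C in the presence of 10.0nM ICI-182,780.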

Test [6] concerns the target Progesterone receptor (Homo sapiens) (UniProt P06401). Kind of test: qHTS assay to identify small molecule agonists of the progesterone receptor (PR) signaling pathway (AID 1346784). Note: nearly all actives have a fitted effect of over 30% in size. An outline of the steps: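 Seed PR-UAS-bla HEK 293T cells (2% charcoal-stripped FBS), incubate 6 hr at 37C; add compounds in DMSO, 16 hr at 37C; add LiveBLAzer B/G substrate, 2 hr RT; read fluorescence intensity.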

For test [7] the target is unchanged. Briefly: qHTS assay to identify small molecule antagonists of the progesterone receptor (PR) signaling pathway (AID 1346795; active = well fitted inhibition curve with a large enough effect in the signal ratio in the repeat runs, not every such curve was filed as active; the % refers to the signal ratio; note: potency is the fitted concentration of half-maximal effect). An outline of the steps:
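Screening used a GripTite HEK293T line with PR-responsive UAS-beta-lactamase. Cells were challenged with compound in the presence of 1 nM R5020 final for 16 hr at 37C; B/G FRET substrate, 2 hr room temperature, fluorescence.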

Test [8] is described as follows: qHTS assay to identify small molecule agonists or antagonists of the thyroid stimulating hormone receptor (TSHR) signaling pathway - wild type cell line counter screen (AID 1259384). An outline of the steps:
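Counter screen in untransfected Hek293: compounds (15-point titration, triplicate) plus phosphodiesterase inhibitor Ro20-1724 added after 18 h plating; 30 min RT. Intracellular cAMP via competitive d2/cryptate immunoassay, 1 h incubation.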

Test [9] has as its target Thyrotropin receptor (Homo sapiens) (UniProt P16473). Kind of test: qHTS assay to identify small molecule antagonists of the thyroid stimulating hormone receptor (TSHR) signaling pathway (AID 1259385). Note: nearly all actives have a fitted effect of over 20% in size. Note: potency is the fitted concentration of half-maximal effect. An outline of the steps: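 Antagonist mode: compound-treated TSHR-expressing HEK293 cells were stimulated with 1.5 ng/mL TSH (final) in presence of Ro20-1724 for 30 min at RT. HTRF cAMP detection after 1 h; each compound tested at 15 concentrations, triplicate.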

Test [10] addresses Androgen receptor (Homo sapiens) (UniProt P10275). Briefly: qHTS assay to identify small molecule agonists of the androgen receptor (AR) signaling pathway in the presence of an antagonist (AID 1259381). Note: nearly all actives have a fitted effect of over 15% in size. The method in brief:
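Here, 15-concentration compound series were pin-transferred onto MDA-kb2 MMTV-luciferase cells already dosed with nilutamide (3.0uM final). After 16hr at 37C, ONE-Glo was added and luminescence read 30min later at room temperature.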

Progesterone receptor (Homo sapiens), sequence (P06401 whole entry, looked up): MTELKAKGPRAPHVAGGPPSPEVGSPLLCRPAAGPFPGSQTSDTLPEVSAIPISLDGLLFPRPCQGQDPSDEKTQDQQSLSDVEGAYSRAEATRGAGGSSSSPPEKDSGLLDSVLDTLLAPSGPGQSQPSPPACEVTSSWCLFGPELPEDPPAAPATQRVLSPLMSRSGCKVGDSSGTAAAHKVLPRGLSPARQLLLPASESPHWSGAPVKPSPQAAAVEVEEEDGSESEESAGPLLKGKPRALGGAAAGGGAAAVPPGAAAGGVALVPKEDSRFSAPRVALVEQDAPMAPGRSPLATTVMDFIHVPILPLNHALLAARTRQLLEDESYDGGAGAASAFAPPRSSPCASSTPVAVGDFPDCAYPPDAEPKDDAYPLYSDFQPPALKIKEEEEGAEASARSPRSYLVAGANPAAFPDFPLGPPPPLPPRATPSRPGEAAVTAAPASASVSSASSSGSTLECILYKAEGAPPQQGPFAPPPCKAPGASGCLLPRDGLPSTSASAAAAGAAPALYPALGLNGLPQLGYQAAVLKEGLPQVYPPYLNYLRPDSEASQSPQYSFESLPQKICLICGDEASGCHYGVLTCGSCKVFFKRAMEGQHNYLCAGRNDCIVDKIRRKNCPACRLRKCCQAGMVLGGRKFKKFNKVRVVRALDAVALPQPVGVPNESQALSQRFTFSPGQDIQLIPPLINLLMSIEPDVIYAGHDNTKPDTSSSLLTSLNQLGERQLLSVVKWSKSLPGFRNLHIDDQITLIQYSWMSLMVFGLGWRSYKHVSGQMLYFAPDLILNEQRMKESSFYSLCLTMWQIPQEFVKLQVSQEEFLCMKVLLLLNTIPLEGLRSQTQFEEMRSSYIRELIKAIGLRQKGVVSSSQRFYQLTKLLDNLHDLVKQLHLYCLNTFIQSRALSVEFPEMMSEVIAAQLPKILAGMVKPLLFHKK
Thyrotropin receptor (Homo sapiens), sequence (P16473 whole entry, looked up): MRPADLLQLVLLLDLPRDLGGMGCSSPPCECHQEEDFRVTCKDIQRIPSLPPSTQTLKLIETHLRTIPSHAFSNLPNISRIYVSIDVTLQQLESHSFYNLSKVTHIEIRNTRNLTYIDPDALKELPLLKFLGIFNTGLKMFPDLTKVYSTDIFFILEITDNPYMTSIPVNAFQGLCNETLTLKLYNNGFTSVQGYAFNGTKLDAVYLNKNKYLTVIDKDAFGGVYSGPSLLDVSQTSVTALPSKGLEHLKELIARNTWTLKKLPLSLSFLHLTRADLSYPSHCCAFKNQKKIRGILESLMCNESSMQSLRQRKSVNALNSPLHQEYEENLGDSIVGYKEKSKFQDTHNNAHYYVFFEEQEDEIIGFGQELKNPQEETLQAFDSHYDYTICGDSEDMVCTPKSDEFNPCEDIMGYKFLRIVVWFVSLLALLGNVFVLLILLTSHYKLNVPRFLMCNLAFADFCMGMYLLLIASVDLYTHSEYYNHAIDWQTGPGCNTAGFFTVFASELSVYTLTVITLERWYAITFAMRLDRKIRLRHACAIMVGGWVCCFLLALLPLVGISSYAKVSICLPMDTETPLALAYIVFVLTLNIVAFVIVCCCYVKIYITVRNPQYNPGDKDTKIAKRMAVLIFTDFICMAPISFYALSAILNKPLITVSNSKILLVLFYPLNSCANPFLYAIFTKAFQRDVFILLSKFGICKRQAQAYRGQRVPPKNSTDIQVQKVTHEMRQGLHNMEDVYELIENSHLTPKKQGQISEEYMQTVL
Estrogen receptor (Homo sapiens), sequence (P03372 whole entry, looked up): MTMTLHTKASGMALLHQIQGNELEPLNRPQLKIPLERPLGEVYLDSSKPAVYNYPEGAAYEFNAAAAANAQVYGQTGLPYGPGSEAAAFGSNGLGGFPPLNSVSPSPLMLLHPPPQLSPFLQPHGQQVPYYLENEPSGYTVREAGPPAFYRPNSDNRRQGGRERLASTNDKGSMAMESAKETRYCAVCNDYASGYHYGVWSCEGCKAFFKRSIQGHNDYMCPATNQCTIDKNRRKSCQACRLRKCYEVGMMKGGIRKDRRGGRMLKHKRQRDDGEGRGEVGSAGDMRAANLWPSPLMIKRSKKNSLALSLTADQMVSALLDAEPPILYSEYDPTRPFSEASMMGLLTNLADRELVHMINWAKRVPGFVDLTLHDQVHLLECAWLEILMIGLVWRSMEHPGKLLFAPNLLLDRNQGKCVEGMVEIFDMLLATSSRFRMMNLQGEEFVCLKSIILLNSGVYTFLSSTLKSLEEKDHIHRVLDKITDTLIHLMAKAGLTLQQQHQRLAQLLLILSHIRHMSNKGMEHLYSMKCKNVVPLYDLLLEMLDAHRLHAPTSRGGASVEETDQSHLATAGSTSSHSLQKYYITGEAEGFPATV
Androgen receptor (Homo sapiens), sequence (P10275 whole entry, looked up): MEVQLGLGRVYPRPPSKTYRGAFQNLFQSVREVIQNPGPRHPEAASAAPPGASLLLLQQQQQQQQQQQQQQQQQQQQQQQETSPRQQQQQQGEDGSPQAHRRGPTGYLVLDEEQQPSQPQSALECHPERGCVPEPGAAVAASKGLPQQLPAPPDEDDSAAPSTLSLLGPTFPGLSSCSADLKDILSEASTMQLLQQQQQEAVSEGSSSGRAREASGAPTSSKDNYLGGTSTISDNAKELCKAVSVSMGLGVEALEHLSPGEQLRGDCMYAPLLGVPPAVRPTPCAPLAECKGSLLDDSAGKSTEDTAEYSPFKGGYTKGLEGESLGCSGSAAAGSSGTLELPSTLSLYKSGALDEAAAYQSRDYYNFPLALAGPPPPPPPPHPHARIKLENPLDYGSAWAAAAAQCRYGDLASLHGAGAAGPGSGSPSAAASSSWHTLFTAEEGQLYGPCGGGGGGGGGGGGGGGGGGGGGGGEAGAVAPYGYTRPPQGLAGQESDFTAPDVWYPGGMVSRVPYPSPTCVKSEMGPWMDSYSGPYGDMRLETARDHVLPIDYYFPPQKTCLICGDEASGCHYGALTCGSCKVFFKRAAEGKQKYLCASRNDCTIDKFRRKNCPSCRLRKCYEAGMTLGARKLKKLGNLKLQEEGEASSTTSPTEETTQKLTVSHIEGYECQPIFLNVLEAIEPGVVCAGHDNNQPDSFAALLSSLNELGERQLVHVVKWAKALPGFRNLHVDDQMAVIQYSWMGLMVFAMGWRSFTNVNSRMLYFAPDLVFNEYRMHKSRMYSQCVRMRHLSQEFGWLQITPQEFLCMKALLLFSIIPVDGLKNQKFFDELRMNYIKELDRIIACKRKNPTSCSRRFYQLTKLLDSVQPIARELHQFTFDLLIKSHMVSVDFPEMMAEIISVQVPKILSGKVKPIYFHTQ

As for `CSc1nnc(C(C)(C)C)c(=O)[nH]1`, the Potency result in [1], in [2], in [3], in test [4], in test [5] and in [7] was “inactive” in each case. Also, the call in test [6] was inactive.
Turning to `O=C(N[C@H](CO)[C@H](O)c1ccc([N+](=O)[O-])cc1)C(Cl)Cl`, the Potency entry in test [1], in test [3], in [4], in test [8], in test [9] and in [5] was “inactive” in each case. In [6], the compound was classed as inactive.
As for `CCCCCCCCCCCCCCCCC(C(=O)O)C(O)(CC(=O)O)C(=O)O` (stereo not given), the Potency entry in [1], in [10], in [3], in test [4], in test [8] and in test [9] was “inactive” in each case. For the same compound, the Potency entry in test [5] and in test [7] was “inactive” in each case. Further, the outcome in test [6] was inactive.
As to `Nc1c(Br)cc([N+](=O)[O-])cc1Br`, the Potency entry in test [1], in [2], in test [4] and in [5] was “inactive” in each case. The outcome in test [6] was inactive.
With `Nc1ccc(Cl)c([N+](=O)[O-])c1`, the Potency entry in test [1], in [10] and in test [5] was “inactive” in each case. Moreover, in [6], the compound was called inactive. Besides, the Potency in test [7] was 54.5 µM (active).
With `O=C1CCCCCCCCCCCCCC1`, the Potency result in [1], in [3], in test [4], in test [8], in test [5] and in test [7] was “inactive” throughout. Besides, the outcome in [6] was inactive.
Regarding `Oc1ccc(Cl)cc1C1CCCC1`, the Potency result in [1], in test [3], in [4], in [8], in test [9] and in [5] was “inactive” in each case. For the same compound, the outcome in [6] was inactive.
With `Cc1ccc(Cl)c(N)c1Cl`, the Potency entry in test [1], in [2], in [3], in test [8], in [9] and in test [5] was “inactive” in each case.
Regarding `CCCC(=O)c1cc(O)c(O)cc1O`, the Potency in test [1] was 54.5 µM (active); in test [5] it was 30.6 µM (active). In addition, the Potency result in [3] and in test [4] was “inactive” in each case.
Turning to `C1=CCCC1`, the Potency entry in test [1], in [10], in test [3], in test [4], in test [8] and in test [9] was “inactive” throughout. Further, the Potency entry in [5] was “inactive”.
Turning to `C=C(C)C1CCC(C)CC1O` (stereo not given), the Potency result in test [1], in test [2], in test [3], in test [8], in test [9] and in test [5] was “inactive” each time. For the same compound, the outcome in test [6] was inactive.
As to `O=C1C=CC(=O)N1c1cccc(N2C(=O)C=CC2=O)c1`, the figures for the Potency in [2], in [3] and in test [9] were 61.1 µM (active), 68.6 µM (active) and 21.7 µM (active), respectively. Besides, the Potency entry in [10], in test [4] and in [8] was “inactive” throughout.
For `C/C=C/C(=O)OCC(C)C`, the Potency entry in test [2], in [10], in test [3], in test [4], in [8] and in test [9] was “inactive” in each case. Besides, the Potency result in [5] is “inactive”. Also, the compound was classed as inactive in [6].
Turning to `CCNc1nc(NC(C)(C)C)nc(OC)n1`, the Potency entry in test [2], in test [3], in test [4], in test [8], in [9] and in [5] was “inactive” in each case. For the same compound, the Potency entry in test [7] was “inactive”. In addition, in [6], the outcome was inactive.
Regarding `CO[Si](OC)(c1ccccc1)c1ccccc1`, the Potency entry in test [2], in [3], in test [4], in [8], in test [9] and in [5] was “inactive” in each case. Also, the compound was called inactive in [6].
For the compound `O=c1[nH]cccc1O`, the Potency entry in test [1], in test [4] and in test [5] was “inactive” each time. In addition, the compound was classed as inactive in test [6].
As to `[Cl][Sc]([Cl])[Cl]`, the Potency entry in [2], in [10], in test [3], in test [4], in test [8] and in test [9] was “inactive” throughout. Moreover, the Potency entry in [5] and in test [7] was “inactive” throughout. The compound was called inactive in [6].
In the case of `C/C(=C\c1ccc(C(=O)O)cc1)c1ccc2c(c1)C(C)(C)CCC2(C)C`, the Potency result in test [1], in test [4], in test [8] and in test [5] was “inactive” in each case. In addition, the Potency in [9] was 29.8 µM (active). Further, in [6], the result was inactive.
Take `c1ccc2c(c1)-c1ccc3ccc4cccc5cc-2c1c3c45`: the Potency result in test [2], in [3], in [4] and in test [8] was “inactive” each time.
As to `O=C(NCc1ncc(C(F)(F)F)cc1Cl)c1c(Cl)cccc1Cl`, the Potency in test [2] was 43.3 µM (active); in test [7] it was 24.3 µM (active). Further, the Potency result in test [10], in test [4], in test [8] and in test [5] was “inactive” each time. Further, the outcome in [6] was inactive.
